{"source": "the supplement of paper PMC8728848", "binders": {"B1": {"name": "SJCP1084 (Schistosoma japonicum) (protein)", "chain": "MRIINLVIISTALLLINLLQTKSQANGEDTKNGTPDDPGLTKSTELKVEVQALLKDKKTNMRVKWNENLLDNTKPEYHNLRDEACELLLQIVRSVVPLSQDDGECKDVTFTKYVVGTKDGAVNVKLTITFKDSVAINQKPMDLKLKLENDFKNLQSESTLKATKPTFTVKVEKRLIPISKPQTTPPTTAKNDASKENVGDIGGEDSTVPTAAPATAASANEEKDEGDKDNKDSQHPNVLTSNVNDRNLIIALVALMILAIGVALTAAVKQR"}}, "assay_in_all_cases": "glycan array binding signal (z-score within array); higher = stronger binding", "conditions_in_all_cases": "glycan notation: IUPAC condensed, linker removed", "key": {"Fuc(a1-2)Gal(b1-3)GlcNAc": {"biological_target": "Fuc(a1-2)Gal(b1-3)GlcNAc", "in_short": "(§1)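 Glycan array data came from 3228 arrays in the Consortium for Functional Glycomics database, and only arrays with an available protein sequence were kept. Glycan names were put into IUPAC-condensed notation, and columns mapping to the same glycan were averaged. The binding signal is a within-array Z-score, averaged across arrays of one protein sequence run at different concentrations or buffers and across linkers. A negative Z-score can be read as non-binding.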"}, "[1]": {"biological_target": "Fuc(a1-2)Gal(b1-3)GlcNAc(b1-3)[Gal(b1-4)GlcNAc(b1-6)]Gal(b1-4)Glc", "in_short": "as §1"}, "[2]": {"biological_target": "Fuc(a1-2)Gal(b1-3)[Fuc(a1-4)]GlcNAc", "in_short": "as §1"}, "[3]": {"biological_target": "Fuc(a1-2)Gal(b1-3)[Fuc(a1-4)]GlcNAc(b1-2)Man(a1-3)[Fuc(a1-2)Gal(b1-3)[Fuc(a1-4)]GlcNAc(b1-2)Man(a1-6)]Man(b1-4)GlcNAc(b1-4)[Fuc(a1-6)]GlcNAc(b1-4)[Fuc(a1-6)]GlcNAc", "in_short": "as §1"}, "[4]": {"biological_target": "Fuc(a1-2)Gal(b1-3)[Fuc(a1-4)]GlcNAc(b1-3)[Fuc(a1-3)[Gal(b1-4)]GlcNAc(b1-6)]Gal(b1-4)Glc", "in_short": "as §1"}, "[5]": {"biological_target": "Fuc(a1-2)Gal(b1-4)GlcNAc(b1-2)Man", "in_short": "as §1"}, "[6]": {"biological_target": "Fuc(a1-2)Gal(b1-4)GlcNAc(b1-3)Gal(b1-4)GlcNAc(b1-2)Man(a1-3)[Fuc(a1-2)Gal(b1-4)GlcNAc(b1-3)Gal(b1-4)GlcNAc(b1-2)Man(a1-6)]Man(b1-4)GlcNAc(b1-4)GlcNAc", "in_short": "as §1"}, "[7]": {"biological_target": "Fuc(a1-2)[Gal(a1-3)]Gal(b1-4)GlcNAc(b1-3)GalNAc", "in_short": "as §1"}, "[8]": {"biological_target": "Fuc(a1-2)[GalNAc(a1-3)]Gal", "in_short": "as §1"}, "[9]": {"biological_target": "Fuc(a1-2)[GalNAc(a1-3)]Gal(b1-3)GalNAc(a1-3)[Fuc(a1-2)]Gal(b1-4)GlcNAc", "in_short": "as §1"}, "[10]": {"biological_target": "Fuc(a1-2)[GalNAc(a1-3)]Gal(b1-3)GlcNAc", "in_short": "as §1"}, "[11]": {"biological_target": "Fuc(a1-2)[GalNAc(a1-3)]Gal(b1-3)GlcNAc(b1-3)GalNAc", "in_short": "as §1"}, "[12]": {"biological_target": "Fuc(a1-2)[GalNAc(a1-3)]Gal(b1-4)[Fuc(a1-3)]GlcNAc(b1-3)GalNAc", "in_short": "as §1"}, "[13]": {"biological_target": "Fuc(a1-3)[Gal3S(b1-4)]GlcNAc", "in_short": "as §1"}, "[14]": {"biological_target": "Gal(a1-4)Gal(b1-3)GlcNAc(b1-2)Man(a1-3)[Gal(a1-4)Gal(b1-3)GlcNAc(b1-2)Man(a1-6)]Man(b1-4)GlcNAc(b1-4)GlcNAc", "in_short": "as §1"}, "[15]": {"biological_target": "Gal(b1-3)GlcNAc(b1-3)Gal(b1-4)GlcNAc(b1-2)Man(a1-3)[Gal(b1-3)GlcNAc(b1-3)Gal(b1-4)GlcNAc(b1-2)Man(a1-6)]Man(b1-4)GlcNAc(b1-4)GlcNAc", "in_short": "as §1"}, "[16]": {"biological_target": "Gal(b1-3)[Fuc(a1-4)]GlcNAc(b1-6)GalNAc", "in_short": "as §1"}, "[17]": {"biological_target": "Gal(b1-4)GalNAc(a1-3)[Fuc(a1-2)]Gal(b1-4)GlcNAc", "in_short": "as §1"}, "[18]": {"biological_target": "Gal(b1-4)GlcNAc(b1-2)[Gal(b1-4)GlcNAc(b1-6)]Man(a1-6)[Gal(b1-4)GlcNAc(b1-2)Man(a1-3)]Man(b1-4)GlcNAc(b1-4)[Fuc(a1-6)]GlcNAc", "in_short": "as §1"}, "[19]": {"biological_target": "Gal(b1-4)GlcNAc(b1-3)Gal(b1-4)GlcNAc(b1-2)Man(a1-3)[Gal(b1-4)GlcNAc(b1-3)Gal(b1-4)GlcNAc(b1-2)Man(a1-6)]Man(b1-4)GlcNAc(b1-4)[Fuc(a1-6)]GlcNAc", "in_short": "as §1"}, "[20]": {"biological_target": "Gal(b1-4)GlcNAc(b1-3)Gal(b1-4)GlcNAc(b1-3)Gal(b1-4)GlcNAc(b1-2)Man(a1-3)[Gal(b1-4)GlcNAc(b1-3)Gal(b1-4)GlcNAc(b1-3)Gal(b1-4)GlcNAc(b1-2)Man(a1-6)]Man(b1-4)GlcNAc(b1-4)[Fuc(a1-6)]GlcNAc", "in_short": "as §1"}, "[21]": {"biological_target": "Gal(b1-4)GlcNAc(b1-3)Gal(b1-4)GlcNAc(b1-3)Gal(b1-4)GlcNAc(b1-3)Gal(b1-4)GlcNAc(b1-2)Man(a1-3)[Gal(b1-4)GlcNAc(b1-3)Gal(b1-4)GlcNAc(b1-3)Gal(b1-4)GlcNAc(b1-3)Gal(b1-4)GlcNAc(b1-2)Man(a1-6)]Man(b1-4)GlcNAc(b1-4)[Fuc(a1-6)]GlcNAc", "in_short": "as §1"}, "[22]": {"biological_target": "Gal(b1-4)GlcNAc(b1-3)Gal(b1-4)GlcNAc(b1-3)Gal(b1-4)GlcNAc(b1-3)Gal(b1-4)GlcNAc(b1-3)Gal(b1-4)GlcNAc(b1-2)Man(a1-3)[Gal(b1-4)GlcNAc(b1-3)Gal(b1-4)GlcNAc(b1-3)Gal(b1-4)GlcNAc(b1-3)Gal(b1-4)GlcNAc(b1-3)Gal(b1-4)GlcNAc(b1-2)Man(a1-6)]Man(b1-4)GlcNAc(b1-4)GlcNAc", "in_short": "as §1"}}, "note": "Shown is part of a subset that was picked to be rich in the strongest signals."}
{"binder": "B1", "values": [{"measurement": "glycan array binding signal (z-score)", "setting": "Fuc(a1-2)Gal(b1-3)GlcNAc", "result": 0.181}, {"measurement": "glycan array binding signal (z-score)", "setting": "[1]", "result": -0.827}, {"measurement": "glycan array binding signal (z-score)", "setting": "[2]", "result": 0.425}, {"measurement": "glycan array binding signal (z-score)", "setting": "[3]", "result": -0.159}, {"measurement": "glycan array binding signal (z-score)", "setting": "[4]", "result": -0.831}, {"measurement": "glycan array binding signal (z-score)", "setting": "[5]", "result": 1.24}, {"measurement": "glycan array binding signal (z-score)", "setting": "[6]", "result": 4.99}, {"measurement": "glycan array binding signal (z-score)", "setting": "[7]", "result": -0.455}, {"measurement": "glycan array binding signal (z-score)", "setting": "[8]", "result": 0.405}, {"measurement": "glycan array binding signal (z-score)", "setting": "[9]", "result": -0.717}, {"measurement": "glycan array binding signal (z-score)", "setting": "[10]", "result": 0.643}, {"measurement": "glycan array binding signal (z-score)", "setting": "[11]", "result": 2.68}, {"measurement": "glycan array binding signal (z-score)", "setting": "[12]", "result": -0.545}, {"measurement": "glycan array binding signal (z-score)", "setting": "[13]", "result": -1.01}, {"measurement": "glycan array binding signal (z-score)", "setting": "[14]", "result": 3.06}, {"measurement": "glycan array binding signal (z-score)", "setting": "[15]", "result": 0.617}, {"measurement": "glycan array binding signal (z-score)", "setting": "[16]", "result": -0.381}, {"measurement": "glycan array binding signal (z-score)", "setting": "[17]", "result": -0.495}, {"measurement": "glycan array binding signal (z-score)", "setting": "[18]", "result": 2.77}, {"measurement": "glycan array binding signal (z-score)", "setting": "[19]", "result": 4.14}, {"measurement": "glycan array binding signal (z-score)", "setting": "[20]", "result": 3.35}, {"measurement": "glycan array binding signal (z-score)", "setting": "[21]", "result": 3.73}, {"measurement": "glycan array binding signal (z-score)", "setting": "[22]", "result": 4.37}]}
